The nature of test [1]: Cell Viability - MRC5 (AID 434; calls by dose curve;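 note: potency is the fitted concentration of half-maximal effect; potency reflects cytotoxicity seen as loss of intracellular ATP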). To be noted: MRC5 lung fibroblast viability, qHTS. A digest of the protocol:
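MRC5 normal human lung fibroblasts, 1500 cells/well, exposed to compound for 40 hr at 37 C. Cellular ATP was read by CellTiter-Glo luminescence; data normalized to DMSO and 100 uM tamoxifen, with AC50 from Hill fits.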
A general note: In qHTS, concentration-response curves come from the screen itself.

Test [2] is described as follows: Cellular Toxicity (caspase-3) H-4-II-E (AID 663).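 Note: cells exposed to compound for 16 hr before readout; 0% = DMSO basal and 100% = 100 µM tamoxifen.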 To be noted: Potency: caspase-3 activation. A digest of the protocol: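 Rat hepatoma H-4-II-E cells (1500/well) plated 5 hr, then exposed to compound titrations for 16 hr at 37 °C. Caspase-Glo 3/7 luminescence read after 20 min at RT; data normalized to DMSO and 100 uM tamoxifen, AC50 from Hill fits.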
Test [3] is described as follows: Cellular Toxicity (caspase-3) Renal Proximal Tubule (AID 667).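 Note: cells exposed to compound for 16 hours at 37 °C before detection; 0% = DMSO basal and 100% = 10 µM staurosporine.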 The essentials: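 Luminescent caspase 3/7 signal from peptide-aminoluciferin cleavage measures apoptosis in freshly isolated rat kidney proximal tubule cells after 16 h compound exposure. Concentration-response data are normalized to DMSO and 10 uM staurosporine, and AC50 values come from Hill equation fits.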

Test [4] in a line: MultiTox-Fluor Cytotoxicity Assay - LYMP1-002 - Dead Cells (AID 960). Note: nearly all actives have a fitted effect of over 60% in size. Note: potency is the fitted concentration of half-maximal effect. A digest of the protocol: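 Human lymphoblastoid cells (LYMP1-002), 2500/well in complete medium, were exposed to compounds for 16 hr at 37 C. Dead-cell protease activity was read as bis-AAF-R110 fluorescence (Ex/Em 485/520), normalized to DMSO and 15 uM tetraoctylammonium bromide; AC50 from Hill fits.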
The nature of test [5]: MultiTox-Fluor Cytotoxicity Assay - LYMP1-003 - Live Cells (AID 962).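 Note: 0% = DMSO only and full loss = 92 µM tetraoctylammonium bromide; cytotoxic hits lower the live-cell protease signal.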 A digest of the protocol: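 LYMP1-003 human lymphoblastoid cells (2500/well) in complete medium were preincubated 5 hr at 37 C, then exposed to compounds for 16 hr at 37 C. Live-cell protease cleavage of GF-AFC read by fluorescence (Ex/Em 405/510); AC50 from Hill fits.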
Test [6] in a line: Cell Viability - LYMP2-003 (AID 965).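 Note: cells exposed to compounds for 24 h before reading; 0% = DMSO only and full effect = 92 µM tetraoctylammonium bromide; nearly all actives have a fitted effect of over 50% in size.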 The essentials:
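CellTiter-Glo luminescence (cellular ATP) after 24 h compound exposure at 37 C in complete medium; 2500 cells/well, 5 h settling beforehand. Concentration-response fitted to standard Hill equation for AC50. Tetraoctylammonium bromide served as positive control.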

A short description of test [7]: Cell Viability - LYMP2-005 (AID 967).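 Note: series mostly up to about 92 µM; plate controls were DMSO only for no effect and 92 µM tetraoctylammonium bromide control for full effect.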 The essentials:
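Steps: seed 2500 LYMP2-005 cells/well, incubate 5 h at 37 C, add compound, incubate 24 h at 37 C, add CellTiter-Glo, wait 30 min at RT, read luminescence. Concentration-response data fitted to Hill equation for AC50.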

Test [8] can be described thus: Cell Viability - LYMP2-015 (AID 971).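 Note: 0% = DMSO only and full effect = 92 µM tetraoctylammonium bromide; nearly all actives have a fitted effect of over 55% in size.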 The essentials:
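Human lymphoblastoid cells (2500/well) in complete medium were preincubated 5 hr at 37 C, then compound-treated 24 hr at 37 C. Intracellular ATP was read by CellTiter-Glo luminescence after 30 min at room temperature; AC50 came from Hill-equation concentration-response fits.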

The nature of test [9]: Cell Viability - LYMP2-017 (AID 972). Note: series mostly up to about 92 µM; % is set by controls: 0 for no effect and ±100 for the full control effect; nearly all actives have a fitted effect of over 55% in size. The essentials:
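Human lymphoblastoid cells (2500/well) were seeded in complete medium, held 5 hr at 37 C, then exposed to compounds for 24 hr at 37 C. Intracellular ATP was read by CellTiter-Glo luminescence after 30 min at room temperature, with AC50 values from Hill-equation fits.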

Test [10] is described as follows: Cell Viability - LYMP2-007 (AID 979).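 Note: cells exposed to compound for 24 h before reading; 0% = DMSO only and the negative end = 92 µM tetraoctylammonium bromide; nearly all actives have a fitted effect of over 60% in size.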 A digest of the protocol: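 Human lymphoblastoid cells (2500/well) were plated in complete medium, incubated 5 hr at 37 C, then exposed to compounds for 24 hr at 37 C. Intracellular ATP was read by CellTiter-Glo luminescence after 30 min at room temperature; AC50 from Hill fits.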
Test [11] in a line: Cell Viability - LYMP2-014 (AID 983).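 Note: series mostly up to about 92 µM; plate controls were DMSO only for no effect and 92 µM tetraoctylammonium bromide for full effect; nearly all actives have a fitted effect of over 50% in size.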 The essentials:
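Human lymphoblastoid cells (2500/well) were pre-incubated 5 hr at 37 C, then exposed to compounds in complete medium for 24 hr at 37 C. Intracellular ATP was read by CellTiter-Glo luminescence after 30 min at room temperature; AC50 from Hill fits.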

Test [12] in a line: Cell Viability - LYMP2-016 (AID 984). Note: % is set by controls: 0 for no effect and ±100 for the full control effect; nearly all actives have a fitted effect of over 55% in size. The essentials: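 qHTS, 1536-well: 2500 LYMP2-016 cells/well, 5 hr 37 C, compound added, 24 hr 37 C, CellTiter-Glo 30 min RT, luminescence. Tetraoctylammonium bromide positive control. AC50 via Hill fit.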
Test [13] can be described thus: Cell Viability - LYMP2-024 (AID 988).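 Note: plate controls were DMSO only for no effect and 92 µM tetraoctylammonium bromide for full effect; nearly all actives have a fitted effect of over 60% in size.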 The essentials: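 Human lymphoblastoid cells (2500/well) in complete medium were preincubated 5 hr at 37 C, then exposed to compounds for 24 hr at 37 C. Intracellular ATP was read by CellTiter-Glo luminescence; AC50 from Hill-equation fits of concentration-response data.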
A short description of test [14]: Cell Viability - LYMP1-002 - Assay at 40 hr (AID 994).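 Note: 0% = DMSO only and full inhibition = 92 µM tetraoctylammonium bromide; nearly all actives have a fitted effect of over 60% in size.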 A digest of the protocol:
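Human lymphoblastoid cells, 2500/well in complete medium, were preincubated 5 hr at 37 C, then exposed to compounds for 40 hr at 37 C. Intracellular ATP was read by CellTiter-Glo luminescence after 30 min at room temperature; AC50 from Hill-equation fits.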

The nature of test [15]: qHTS assay for small molecule activators of the p53 signaling pathway (AID 651743; active = well fitted activation curve with a large enough effect in the signal ratio, not every such curve was filed as active; the % refers to the signal ratio; note: series mostly up to about 92 µM; % of control where 0% means no effect). The note with it: HCT-116 p53RE-bla, beta-lactamase FRET ratio, 16 h; activation: stronger effect = higher value. A digest of the protocol:
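HCT-116 p53RE-bla, 4,000 cells/well; 5 h settle; cpd/DMSO 16 h, 37 C; LiveBLAzer B/G 2 h RT; fluorescence intensity.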

Test [16] deals with Tumor necrosis factor (Homo sapiens) (UniProt P01375). As to the kind of experiment: qHTS assay to identify small molecules that stimulate Tumor Necrosis Factor-alpha (TNF-alpha) secretion (AID 651757; active = well fitted curve in the direction sought with a large enough effect in the signal ratio; the % refers to the signal ratio; note: 0% is about no effect). A digest of the protocol:
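THP-1 cells were exposed to compounds for 17 hrs at 37 C, after which secreted TNF-alpha was measured by homogeneous HTRF (TR-FRET) using cryptate- and XL665-labeled anti-TNF-alpha antibodies, read after 3 hr at room temperature.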

A short description of test [17]: qHTS assay for small molecule antagonists of the retinoid-related orphan receptor gamma (ROR-gamma) signaling pathway - cell viability counter screen (AID 720652; active = well fitted curve in the direction sought with a large enough effect in the repeat runs; an effect the other way counts as inactive or inconclusive;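 note: CHO reporter cells with doxycycline-induced ROR-gamma expression; series mostly up to about 92 µM; compound exposure lasted 16 hr before ATP read; % is set by controls: 0 for no effect and ±100 for the full control effect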). The essentials: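 Counter screen in CHO cells carrying TET-inducible ROR-gamma and an ROR response element-luciferase reporter; cells plated 5 hr, compound pinned, doxycycline added, then 16 hr at 37 C. Viability read as intracellular ATP by CellTiter-Glo luminescence.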

Test [18] is described as follows: qHTS assay for cell viability of HEK293 cells (AID 743288). Note: % is set by controls: 0 for no effect and ±100 for the full control effect; nearly all actives have a fitted effect of over 50% in size. To be noted: ATP luminescence (CellTiter-Glo), 18 h, stronger effect = lower value. The essentials: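 Environmental chemicals tested in qHTS format against parental HEK293 cells; 18 h treatment, 37 C; read-out ATP luminescence (CellTiter-Glo), 30 min RT development.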
Test [19] is described as follows: Cell Viability - HepG2 (AID 433; calls by dose curve;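 note: potency is the fitted concentration of half-maximal effect; potency for ATP loss meaning cytotoxicity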). To be noted: qHTS. A digest of the protocol:
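ATP luminescence (CellTiter-Glo) after 40 h compound exposure, 37 °C, HepG2, 1500 cells/well, complete medium. Normalized: DMSO = basal, 100 uM tamoxifen = 100% inhibition. AC50 via standard Hill equation.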

The target of test [20] is Cytochrome P450 3A4 (Homo sapiens) (UniProt P08684). As to the kind of experiment: qHTS Assay for Inhibitors and Substrates of Cytochrome P450 3A4 (AID 884). Note: nearly all actives have a fitted effect of over 50% in size. Note: potency is the fitted concentration of half-maximal effect. A digest of the protocol:
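20 nM human CYP3A4 with 25 uM Luciferin-PPXE (at KM) in 200 mM KPO4, preincubated 10 min with compound; NADPH regeneration started a 60 min RT reaction. Luciferin detected by luminescence, normalized to 57 uM ketoconazole as full inhibition.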

Molecules are shown by their SMILES. A number with no mark means an inactive call. Records with an inconclusive call do not appear. Calls of active or inactive are those of the source. Unless noted, calls come from the whole dose curve; as a rule, active = well fitted curve in the direction sought with a large enough effect; inconclusive = small, poorly fitted or top-dose-only effect, or another doubt; inactive = no such curve, though single readings can be large; an effect the other way counts as inactive or inconclusive.

The results in this text go back to PubChem BioAssay (NCATS).

Chain of Cytochrome P450 3A4 (Homo sapiens) (P08684 whole entry, looked up): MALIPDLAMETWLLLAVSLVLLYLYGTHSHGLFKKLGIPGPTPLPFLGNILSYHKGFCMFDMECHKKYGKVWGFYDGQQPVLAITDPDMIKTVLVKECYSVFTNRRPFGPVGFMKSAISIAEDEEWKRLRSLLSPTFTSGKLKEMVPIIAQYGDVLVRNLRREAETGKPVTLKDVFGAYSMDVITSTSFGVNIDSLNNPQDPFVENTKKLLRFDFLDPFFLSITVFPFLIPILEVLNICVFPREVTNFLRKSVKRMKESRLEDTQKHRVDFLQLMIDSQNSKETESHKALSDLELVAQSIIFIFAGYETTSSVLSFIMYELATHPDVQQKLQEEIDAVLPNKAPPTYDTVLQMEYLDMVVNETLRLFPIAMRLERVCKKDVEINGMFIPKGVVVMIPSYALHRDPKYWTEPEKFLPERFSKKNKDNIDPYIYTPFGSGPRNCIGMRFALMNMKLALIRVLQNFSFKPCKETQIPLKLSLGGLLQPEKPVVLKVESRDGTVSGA
Chain of Tumor necrosis factor (Homo sapiens) (P01375 whole entry, looked up): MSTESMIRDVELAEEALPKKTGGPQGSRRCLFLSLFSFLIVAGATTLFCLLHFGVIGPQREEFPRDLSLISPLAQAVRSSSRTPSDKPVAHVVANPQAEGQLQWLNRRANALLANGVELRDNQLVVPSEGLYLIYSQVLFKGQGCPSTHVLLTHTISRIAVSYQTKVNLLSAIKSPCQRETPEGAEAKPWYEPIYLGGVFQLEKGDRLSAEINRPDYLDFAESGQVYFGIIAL

Consider `Nc1cc(Cl)cc(Cl)c1`, for which the Potency in [1] is more than 92 µM. Besides, the Potency result in test [2], in test [4], in [6], in test [7], in [8] and in test [9] was “inactive” throughout. Also, the Potency entry in test [10], in test [11], in [12], in test [13], in [14] and in test [17] was “inactive” each time. Besides, the outcome in test [3], in test [5] and in [16] was inactive. The activation in test [15] was 1.82%. Moreover, the max response in [18] was 5.59%.
With `Oc1ccc(Cl)c(Cl)c1Cl`, the Potency in [19] and in [1] was more than 92 µM each time. The Potency result in test [2], in test [4], in test [6], in test [7], in [8] and in test [9] was “inactive” throughout. The Potency entry in [10], in [11], in [12], in test [13], in test [14] and in test [17] was “inactive” throughout. The compound was called inactive in test [3], in test [5] and in [16]. For the same compound, the activation in test [15] was -0.769%. The max response in [18] was -4.77%.
Take `[O-][Cl+2]([O-])O`: the Potency in test [19] and in test [1] was more than 92 µM each time. Besides, the Potency result in test [2], in test [20], in test [4], in test [6], in [7] and in [8] was “inactive” throughout. Also, the Potency result in test [9], in test [10], in test [11], in [12], in test [13] and in test [14] was “inactive” in each case. In addition, the Potency result in [17] was “inactive”. Also, the outcome in test [3], in test [5] and in [16] was inactive. Moreover, in test [15], the activation is 0.222%. Further, in test [18], the max response was -5.12%.
Take `C=CC(=O)OC`: the Potency in test [19] and in test [1] was more than 92 µM each time. The Potency entry in test [2], in test [20], in test [4], in test [6], in test [7] and in test [8] was “inactive” each time. The Potency entry in [9], in [10], in [11], in [12], in test [13] and in test [14] was “inactive” in each case. In [17], the Potency result was “inactive”. In addition, the compound was classed as inactive in test [3], in [5] and in test [16]. In addition, in [15], the activation is -0.53%. In addition, the max response in [18] was 4.03%.
In the case of `CC(C)OS(C)(=O)=O`, the Potency in [19] and in test [1] was more than 92 µM each time. In addition, the Potency entry in [2], in [20], in test [6], in [8], in test [9] and in test [10] was “inactive” each time. The Potency result in [11], in test [12], in [13], in test [14] and in test [17] was “inactive” in each case. In addition, the compound was called inactive in test [3], in [5] and in test [16]. In addition, in test [15], the activation is -0.853%. The max response in test [18] was -1.94%.
`CCOC(=O)CBr`: the Potency in test [19] and in [1] was more than 92 µM in each case. For the same compound, the Potency entry in test [2], in test [20], in test [4], in test [6], in test [7] and in [8] was “inactive” in each case. Also, the Potency result in test [9], in test [10], in [11], in [12], in [13] and in [14] was “inactive” each time. The Potency result in [17] was “inactive”. Moreover, the call in [3], in test [5] and in [16] was inactive. Besides, the activation in test [15] was -2.17%. The max response in test [18] was -5.15%.
Take `Oc1cc(Cl)cc(Cl)c1`: the Potency in [19] and in test [1] was more than 92 µM in each case. Also, the Potency entry in [2], in [20], in test [4], in test [6], in test [7] and in [8] was “inactive” in each case. Besides, the Potency result in test [9], in test [10], in [12], in test [13], in test [14] and in test [17] was “inactive” throughout. Further, the compound was classed as inactive in [3], in [5] and in [16]. Moreover, the activation in [15] is 1.86%. Also, the max response in [18] is 3.49%.
Turning to `N#CC(O)c1ccccc1` (stereo not drawn), the Potency in [19] and in test [1] was more than 92 µM each time. For the same compound, the Potency result in [2], in test [20], in test [4], in test [6], in test [7] and in test [8] was “inactive” each time. Moreover, the Potency result in test [9], in test [10], in test [11], in [12], in test [13] and in test [14] was “inactive” each time. Besides, the Potency result in [17] is “inactive”. For the same compound, the compound was called inactive in [5] and in [16]. Also, the max response in test [18] is 2.16%.
`Cc1cc(C)cc(OP(=O)(Oc2cc(C)cc(C)c2)Oc2cc(C)cc(C)c2)c1`: the Potency in test [19] is more than 92 µM; in test [1], more than 92 µM; in [20], 2.51 µM (active); in test [4] it was 31.6 µM (active). For the same compound, the Potency entry in test [2], in test [6], in [7], in test [8], in [9] and in test [10] was “inactive” throughout. The Potency entry in [11], in test [13] and in test [14] was “inactive” in each case. The compound was classed as inactive in test [3], in test [5] and in test [16]. The activation in test [15] was -0.0195%.
As for `C=CCOCC1CO1` (stereo not drawn), the Potency in [19] and in test [1] was more than 92 µM in each case. In addition, the compound was called inactive in [3], in test [5] and in test [16]. The Potency result in test [20], in test [4], in test [6], in test [7], in [8] and in test [9] was “inactive” in each case. The Potency result in [10], in [11], in test [12], in [13], in [14] and in [17] was “inactive” in each case. Besides, in test [15], the activation was -3.48%. Besides, the max response in test [18] was -5.74%.
